Inhibition data for 90 compounds are collected here from PubChem BioAssay AID588689 (Southern Research Specialized Biocontainment Screening …, 2011).

Molecules are shown by their SMILES. About 1,000 (0.29%) of roughly 340,000 compounds were called active. Cut-off read from the data, not from the text of the source: inconclusive = inhibition above about 29% without an active follow-up result; inactive = below that. A selection follows. Results with a measured potency or affinity are listed apart.

This assay concerns the target Genome polyprotein (Dengue virus type 2 (strain 16681-PDK53)) (UniProt P29991). The experiment in a line: flavivirus cap methylation enzyme inhibition – biochemical, confirmation dose response, primary screen (AID 588689). Particulars: Dengue-2 NS5 methyltransferase capping enzyme assay, at 25 µM, stronger effect = higher value.
Setting [1] is: measured here: pilot screen replicate inhibition.

For orientation: inhibition means the relative decrease from the control value, in per cent. For the compound `Cc1ccc(NC2CCCN(C(=O)c3cn4cc(Cl)ccc4n3)C2)cc1C` (stereo not drawn), the inhibition is 3.88% (inactive).

Regarding `COc1ccccc1N1CCN(CC(=O)Nc2ccc(CN3CCCCC3)cc2)CC1`, the inhibition was -7.05% (inactive).

`CC1=C(C#N)C(c2ccc(O)cc2)C2=C(CCCC2=O)N1` (stereo not drawn): the inhibition is 0% (inactive).

In the case of `COc1ccc2cc(C3(C)NC(=O)N(CC(=O)NCCC4=CCCCC4)C3=O)ccc2c1` (stereo not drawn), the inhibition was -6.89% (inactive). Besides, under setting [1], the inhibition is -2.13%.

Consider `Cc1cc(C)cc(NC(=S)NC2CC3CCCC(C2)N3C2CC2)c1` (stereo not drawn), for which the inhibition is -10.8% (inactive).

As to `Cc1cc(C(F)(F)F)nn1CC(=O)N1CCOCC1`, the inhibition was -2.05% (inactive).

For the compound `O=C(CN1C(=O)/C(=C2\SC(=S)N(C3CCS(=O)(=O)C3)C2=O)c2ccccc21)Nc1ccccc1` (stereo not drawn), the inhibition is -1.82% (inactive).

As for `COc1ccc(NC(=O)CN2C(=O)/C(=C3\SC(=S)N(CCC(=O)O)C3=O)c3ccccc32)cc1`, the inhibition was 2.68% (inactive).

As to `CCN1C(=O)C(=O)N(CC(=O)Nc2cccc(C(F)(F)F)c2)C1=O`, the inhibition is 6.2% (inactive).

For `CC(=O)N1C(=S)NC(=O)/C1=C1/C(=O)N(CC(=O)Nc2cccc(C)c2)c2ccccc21`, the inhibition was -2.91% (inactive).

As to `Cc1cccc(NC(=O)CN2C(=O)/C(=C3\SC(=S)N(CC4CCCO4)C3=O)c3ccccc32)c1` (stereo not drawn), the inhibition is -5.35% (inactive).

For `O=C(CN1C(=O)CNC1=O)Nc1cccc(C(F)(F)F)c1`, the inhibition was -1.61% (inactive).

With `CCO[C@H]1OC(C(=O)O)=C[C@@H](c2cn(C(C)=O)c3ccccc23)[C@@H]1CCCO`, the inhibition is -0.8% (inactive).

Turning to `Cc1ccccc1C(=O)NCCNC(=O)c1ccccn1`, the inhibition is 4.99% (inactive).

On to `O=C(CSc1ccc(F)cc1)Nc1ccc(N2CCOCC2)c(Cl)c1`, for which the inhibition is -4.54% (inactive).

As for `CC(=O)N1CCN(CC(=O)Nc2ccccc2C(=O)NCc2ccc(C)cc2)CC1`, the inhibition was -0.89% (inactive).

Regarding `Cc1ccc(OCC(=O)OCC(=O)Nc2ccc3c(c2)OCO3)cc1C`, the inhibition is -3.82% (inactive).

For `Cc1cc(C(=O)OCC(=O)NCc2ccc(Cl)cc2Cl)c(C)o1`, the inhibition is -0.73% (inactive).

`Clc1ccc(CN2CCSCC2)c(Cl)c1`: the inhibition is -3.29% (inactive). In addition, the inhibition under setting [1] came out at 2.1%.

Regarding `C=C(C)c1cccc(C(C)(C)NC(=O)N2CCCC(C)C2)c1` (stereo not drawn), the inhibition was -4.84% (inactive).

For the compound `Cc1cc(=O)[nH]c(N/N=C/c2cc(C)n(CC(F)(F)F)c2C)n1`, the inhibition is 1.74% (inactive).

Turning to `CC1CCN(C(=S)c2cn(Cc3ccc(F)cc3)c3ccccc23)CC1`, the inhibition is -6.61% (inactive).

In the case of `COCCN(C(=O)c1csnn1)C(C(=O)NC(C)(C)C)c1cccc(OC)c1` (stereo not drawn), the inhibition is 0% (inactive).

`N#Cc1cc(N2CCCCC2)c([N+](=O)[O-])cc1C#N`: the inhibition is -5.36% (inactive).

As to `O=[N+]([O-])c1cc(F)c(N2CCCCC2)cc1N1CCOCC1`, the inhibition was -8.91% (inactive).

Take `O=C(NCc1ccccc1Cl)C(=O)NCC1OCCN1S(=O)(=O)c1ccc(F)cc1` (stereo not drawn): the inhibition was -4.82% (inactive).

As to `CCc1ccc2c(c1)C(=O)C(=O)N2CCS(=O)(=O)c1ccccc1`, the inhibition is -11.6% (inactive).

In the case of `O=C(O)C(Cc1ccccc1)N1C(=O)/C(=C/c2ccccc2)SC1=S` (stereo not drawn), the inhibition is 15.5% (inactive).

Turning to `COc1cccc(/C=C2/SC(=S)N(CCCC(=O)Nc3ccc(O)cc3)C2=O)c1`, the inhibition is -5.15% (inactive).

Take `O=C(O)C(Cc1ccccc1)N1C(=O)/C(=C/c2cccnc2)SC1=S` (stereo not drawn): the inhibition was 8.37% (inactive).

For the compound `COc1ccc(/C=C2\SC(=S)N(C(Cc3ccccc3)C(=O)O)C2=O)cc1` (stereo not drawn), the inhibition is 20.7% (inactive).

On to `COc1cc2c(=O)[nH]c3cc([N+](=O)[O-])ccc3c2cc1[N+](=O)[O-]`, for which the inhibition is 8.05% (inactive).

On to `CCC(=O)Nc1nnc(Cc2ccccc2)s1`, for which the inhibition is 1.61% (inactive).

Turning to `CCN(CC)CCN1C(=O)C(=O)/C(=C(/O)c2ccc(S(=O)(=O)N3CCOCC3)cc2)C1c1ccc(Cl)cc1` (stereo not drawn), the inhibition was -6.64% (inactive).

Take `O=S(=O)(Nc1cccc2ccccc12)c1cccs1`: the inhibition was -1.29% (inactive).

Take `COc1ccccc1NS(=O)(=O)c1cccs1`: the inhibition is 0% (inactive).

For `O=C(CN1C(=O)/C(=C\c2cccc(Br)c2)Oc2ccccc21)NCCCN1CCOCC1`, the inhibition is 0.88% (inactive).

With `CCN1C(=O)C(=Cc2cccc(OC)c2Oc2ccc([N+](=O)[O-])cc2[N+](=O)[O-])SC1=S`, the inhibition is -1.31% (inactive).

Take `O=C(CN1C(=O)/C(=C/c2cccc(Br)c2)SC1=S)N1CCCC1`: the inhibition is -5.1% (inactive).

For the compound `O=C(CCCN1C(=O)/C(=C/c2ccccc2Cl)SC1=S)NNC(=O)c1ccccc1`, the inhibition is 8.33% (inactive).

As to `Cc1cc(NC(=O)CN2C(=O)/C(=C/c3ccccc3F)SC2=S)no1`, the inhibition is 2.68% (inactive).

On to `O=C1/C(=C\c2cccc([N+](=O)[O-])c2O)SC(=S)N1Cc1ccccc1`, for which the inhibition was 32.5% (inactive).

For the compound `O/N=C/c1cc(Br)ccc1OCc1ccccc1F`, the inhibition is 8.73% (inactive).

Turning to `CN1CCN(c2ccc(NS(=O)(=O)c3ccc(Cl)cc3)cn2)CC1`, the inhibition was -7.03% (inactive).

With `Cc1nnc(NC(=O)CC23CC4CC(CC(C4)C2)C3)s1`, the inhibition was -6.26% (inactive).

`O=C(Nc1ccc2c(c1)OCO2)C1CCN(S(=O)(=O)c2cccc3cccnc23)CC1`: the inhibition is 2.93% (inactive).

For `CCCOc1ccc(/C=C/C(=O)OCC(=O)N(C)c2c(N)n(Cc3ccccc3)c(=O)[nH]c2=O)cc1OCC`, the inhibition is 3.69% (inactive).

Regarding `CC(C)N(O)C(=O)NC(C)(C)C`, the inhibition was 0% (inactive).

For the compound `COc1ccc(NC2=CC(=O)N(C)C2=O)cc1`, the inhibition was -10.2% (inactive).

In the case of `COc1ccc(C(=O)Nc2cccc(-c3ccc4nncn4n3)c2)cc1OC`, the inhibition is 2.3% (inactive).

Consider `Cc1c(N=C/C=C2\N(C)c3ccccc3C2(C)C)c(=O)n(-c2ccccc2)n1C`, for which the inhibition was -3.46% (inactive).

As to `CCc1cc(=O)oc2c3c(cc(OCC(=O)NCCCn4ccnc4)c12)OC(C)(C)CC3`, the inhibition was -1.45% (inactive).

For `OCC[C@H]1C[C@H](O)[C@@H](O)[C@]2(OCCc3ccccc32)O1`, the inhibition was -1.2% (inactive).

Take `CCOc1cc(CNc2ccc(S(N)(=O)=O)cc2)cc(Cl)c1OC`: the inhibition was 3.64% (inactive).

`COc1cc(CNc2ccc(S(N)(=O)=O)cc2)ccc1OCc1ccccc1F`: the inhibition is -6.36% (inactive).

As to `CCOc1c(Cl)cc(CNc2ccc(S(N)(=O)=O)cc2)cc1OC`, the inhibition was -1.46% (inactive).

On to `CCOc1c(Br)cc(CNc2ccc(N3CCOCC3)cc2)cc1OC`, for which the inhibition was 70.4% (inactive).

Take `COc1cc(CNc2ccc(N3CCCC3)cc2)cc(Cl)c1OC`: the inhibition was 13.9% (inactive).

In the case of `COc1cc(CNc2ccc(N3CCCC3)cc2)ccc1OCc1ccccc1`, the inhibition was 12.3% (inactive).

With `Cc1nn(C)c(Cl)c1CN1CCCC(CCC(=O)NCc2ccccc2F)C1` (stereo not drawn), the inhibition is 0% (inactive).

On to `CCN1C(=O)[C@@H]2[C@@H](c3ccc(-c4ccc(OC)cc4)c(OC)c3)N3CCCC[C@@]3(C(=O)OC)[C@@H]2C1=O`, for which the inhibition was 17.5% (inactive).

`CCN1CCN(C(=O)CCc2nnc(CCc3c[nH]c4ccccc34)o2)[C@@H](C)C1=O`: the inhibition is -13.8% (inactive).

Take `CN(C(=O)CSc1nnc(-c2cccnc2)n1-c1ccccc1F)C1CCS(=O)(=O)C1` (stereo not drawn): the inhibition is 5.09% (inactive).

As for `CC(=O)C1=C(c2ccc(Br)cc2)C(=O)c2ccccc2C1=O`, the inhibition is 35% (inactive).

On to `O=C(C1=C(c2ccccc2)C(=O)c2ccccc2C1=O)c1ccccc1`, for which the inhibition was 3.59% (inactive).

Consider `Nc1ccccc1NC(=O)c1ccccc1`, for which the inhibition was 3.27% (inactive).

Turning to `Cc1cc(C)cc(NC2=C(N)C(=O)c3ccccc3C2=O)c1`, the inhibition is 13% (inactive).

With `Nc1ccc(NC(=O)c2ccccc2)c2c1C(=O)c1ccccc1C2=O`, the inhibition was 3.24% (inactive).

For `COc1cc(NS(=O)(=O)c2ccc(C)cc2)c2c(c1N)C(=O)c1ccccc1C2=O`, the inhibition was 9.7% (inactive).

As for `O=C(NCCc1nc2ccccc2[nH]1)/C(=C/c1ccc2c(c1)OCO2)NC(=O)c1ccc(Cl)cc1Cl`, the inhibition is -5.82% (inactive).

Take `CCCCNC(=O)COC(=O)c1c2c(nc3ccccc13)CCC2`: the inhibition is 4.4% (inactive).

In the case of `Cn1ccnc1C1CCCCN1C(=O)c1cc(COc2ccc(F)cc2F)on1` (stereo not drawn), the inhibition was 1.47% (inactive).

`O=C1C(Cl)=C(N2CCN(Cc3ccccc3)CC2)C(=O)N1c1ccccc1`: the inhibition is 67.7% (inactive).

For `CN(C)C1=C(Cl)C(=O)N(c2ccc(Cl)c(Cl)c2)C1=O`, the inhibition is 26.8% (inactive).

Take `Cc1ccc(N2C(=O)C(Cl)=C(N3CCCCCC3)C2=O)cc1`: the inhibition is -6.21% (inactive).

Regarding `Cc1cccc(C)c1N1C(=O)C(Cl)=C(N2CCCC2)C1=O`, the inhibition was -10.8% (inactive).

`O=C1C(Cl)=C(N2CCOCC2)C(=O)N1CCc1ccccc1`: the inhibition is -0.8% (inactive).

On to `CC(C)c1ccc(S(=O)(=O)Nc2ccc(N3CCOCC3)cc2)cc1`, for which the inhibition was -9.76% (inactive).

In the case of `CN1CCN(C2=C(Cl)C(=O)N(c3ccc(Cl)cc3)C2=O)CC1`, the inhibition was 14.2% (inactive).

`O=C(Nc1cccc(-n2cccn2)c1)C1CCCN(Cc2cc3ccccc3[nH]2)C1` (stereo not drawn): the inhibition is -16.8% (inactive).

On to `COc1ccc(N2CCN(C3CCCN(C(=O)CN4CCCC4=O)C3)CC2)cc1` (stereo not drawn), for which the inhibition was -4.52% (inactive).

Consider `COCCCN1Cc2cccc(C(=O)O)c2C1=O`, for which the inhibition is -4.84% (inactive).

On to `O=C(CCCc1nc(-c2ccc(Cl)cc2)no1)NCC1CCCO1` (stereo not drawn), for which the inhibition was 1.63% (inactive).

With `CC1(C)CC(=O)C(C2=NC3(CCCCC3)Cc3ccccc32)=C(O)C1`, the inhibition is 2.33% (inactive).

As to `C=C(C1=CCN(S(=O)C(C)(C)C)[C@@H]1CCO)c1ccccc1` (stereo partly drawn), the inhibition was 0.33% (inactive). Further, the inhibition under setting [1] was -2.42%.

`COc1ccc(/C=C(\C#N)C(=O)Nc2cc(S(=O)(=O)N3CCOCC3)ccc2N2CCCC2)cc1`: the inhibition was -4.53% (inactive).

For the compound `COc1ccc(-c2nc(-c3ccccn3)no2)cc1`, the inhibition was -2.71% (inactive).

Consider `COC(=O)c1ccccc1N(C)S(C)(=O)=O`, for which the inhibition was -6.11% (inactive).

Take `COc1ccccc1N1CCN(CCNC(=O)Nc2cccc(C)c2C)CC1`: the inhibition is -5.61% (inactive).

For `Cc1ccccc1NC(=O)c1cccc(N2C(=O)C3CCCCC3C2=O)c1` (stereo not drawn), the inhibition is -9.97% (inactive).
